From PubChem BioAssay AID1347120 (National Center for Advancing Translational Sciences (NCATS), 2019) come the findings set out here.

Screen size: about 390,000 compounds; about 930 (0.24%) were called active. Inconclusive results (about 5%) are left out. Calls come from the whole dose curve; as a rule, active = well fitted activation curve with a large enough effect; inconclusive = small, poorly fitted or top-dose-only effect; inactive = no such curve, though single readings can be large or run the other way. What follows is part of a selection rich in actives, with near analogues and random picks from the rest.
Potency is the fitted concentration of half-maximal effect.

The nature of this experiment: qHTS for Suppressors of FUS Proteinopathy: Primary screen using FUS-linked yeast assay.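 For growth rescue (activation): plate controls were DMSO vehicle for no effect and reference control for full effect.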 Note: nearly all actives have a fitted effect of over 55% in size. Conditions: S. cerevisiae FUS-expressing, OD600, 24 h; Potency: growth rescue; series mostly up to 76.6 µM; growth rescue (activation): at the top concentration. From the text:
Several widespread neurodegenerative diseases, including Alzheimer disease, Huntington disease, Frontotemporal Lobar Degeneration (FTLD) and Amyotrophic Lateral Sclerosis (ALS), share a common pathological feature, namely accumulation of specific protein aggregates in diseased tissue. These diseases which is associated with protein misfolding (proteinopathies) have become increasingly problematic as the population ages and life expectancies are extended. Most proteinopathies are currently incurable, a situation confounded by the fact that the basis of neurodegeneration is generally poorly understood. There exists urgent and significant need to find therapeutics that can inhibit the toxicity associated with protein aggregation. A novel approach to understand the underlying mechanisms of neurodegenerative diseases has recently emerged in which the disease conditions are modeled in the yeast (Saccharomyces cerevisiae), a tractable eukaryotic organism with conserved protein quality control mechanisms. Yeast offers quick and reliable genetic manipulations and can be easily tailored to high-throughput screening (HTS).
For this project, a yeast model of the FUS proteinopathies (a spectrum of neurodegenerative diseases that include ALS and a subtype of FTLD) was generated and employed. The cytoplasmic accumulation of the DNA/RNA-binding protein FUS (also known as TLS) is causative to both familial and sporadic forms of ALS and FTLD. This yeast model recapitulates neuronal pathology by showing severe cytotoxicity associated with cytoplasmic accumulation of FUS aggregates and a specific interaction between FUS and TDP-43, another ALS-associated protein. […] Specifically, the cellular accumulation of misfolded FUS that disrupts RNA homeostasis in both yeast and higher eukaryotes. This model was validated to be suitable for quantitative HTS (qHTS) use for finding genetic or chemical factors that restore growth. […] Identified compounds that inhibits FUS-yeast toxicity is flagged, re-acquired, and validated for further investigation and optimization.
NIH Chemical Genomics Center [NCGC]
NIH Molecular Libraries Probe Production Centers Network [MLPCN]
Assay Submitter (PI): Frank Shewmaker PhD, Uniformed Services University of the Health Sciences
Compound CP55940 was used as the positive control. Column 1 was treated with CP55940 titration from 92uM (final concentration, 1:2 dilution), while Column 2 was treated with top dose 92uM. Columns 3 and 4 were treated with DMSO only as negative control to assess background and noise signal.
Four hundred fifty microliter of cultured yeast (in 20mL rich medium) provided by Dr. Shewmaker lab was incubated at 30C at 99% humidity for 3hr. The culture was then spun down at 4000rpm for 5min and the cell pellet was resuspended in 2mL of Sdmin Media + ALU(330) + 2.5% Raffinose. One hundred microliter of the suspension was added to 900uL of water and OD of the solution was obtained. Twenty mL of responding medium (provided by Shewmaker lab) + 2.5% raffinose was added to ensure cell density of 0.1; the solution was incubated overnight. Working cell solution (FUS-yeast in Sdmi + Sdmi + 1X ALU + 2% galactose media) was prepared (final OD at 0.005) and 3uL was dispensed in a 1536-well Aurora high based clear bottom assay plates. Controls and library compounds (at various final concentrations from 40uM to 0.32uM) were added using a 1536-well pin array using the Kalypsys pin-tool. The plates were then incubated for 24hrs in a cell-culture incubator (30C; 99% humidity). Absorbance at 600nm was then read using the PerkinElmer ViewLux plate reader.
On the technique in general: qHTS replaces the single test concentration by a dilution series.
On to `CCN(CCCNC(=O)c1cc2c(=O)n(CC)c3ccccc3c2s1)Cc1ccccc1`, for which the “growth rescue (activation)” value is 6.37% (inactive).

`COC(=O)[C@]12C[C@H](CC(=O)NCC34CC5CC(CC(C5)C3)C4)C(=O)N(Cc3ccc(Cl)cc3Cl)C1=C[C@H](COCc1ccccc1)O[C@@H]2C`: the “growth rescue (activation)” value was 31.5% (inactive).

For the compound `Cc1ccc(Cl)cc1N(C)C(=O)C1CCCN(c2ncnc3onc(-c4ccc(F)cc4)c23)C1` (stereo not given), the “growth rescue (activation)” value is 5.26% (inactive).

Regarding `Cc1ccc(NC(=O)c2nc(S(=O)(=O)Cc3cccc(C)c3)ncc2Cl)cc1`, the “growth rescue (activation)” value was -17.7% (inactive).

`CCC(=O)N1CCc2cc(Br)cc(S(=O)(=O)CCC(=O)N3CCN(c4ccc(F)cc4)CC3)c21`: the “growth rescue (activation)” value is 1.9% (inactive).

Take `CCCN1CCN(CCCNC(=O)c2cnn(-c3ccc(C)cc3)c2-n2cccc2)CC1`: the “growth rescue (activation)” value is 6.69% (inactive).

As to `CCOc1cc(C2C(C(=O)c3ccco3)=C(O)C(=O)N2Cc2ccccc2)ccc1O` (stereo not given), the “growth rescue (activation)” value was 11% (inactive).

Consider `CC(NC(=O)c1cc(Sc2ccc(F)cc2F)nc2ccccc12)c1ccccc1` (stereo not given), for which the “growth rescue (activation)” value is 23.4% (inactive).

Turning to `CCCn1c(C)cc(/C=C(\C#N)C(=O)OCC(=O)Nc2cc(OC)c(OC)c(OC)c2)c1C`, the “growth rescue (activation)” value was 23.6% (inactive).

Regarding `COc1ccc(OC)c(-n2nnc(-c3nc(-c4cc(OC)c(OC)c(OC)c4)no3)c2C)c1`, the “growth rescue (activation)” value was 18.3% (inactive).

In the case of `N#C/C(=C\c1cccc(F)c1)c1nc(-c2cc3c(ccc4ccccc43)oc2=O)cs1`, the “growth rescue (activation)” value was -1.96% (inactive).

With `CCOC(=O)C1CCCN(C(=O)c2ccc3c(c2)sc2nc(-c4ccc(CC)cc4)cn23)C1` (stereo not given), the “growth rescue (activation)” value is 19.2% (inactive).

Consider `CON(C)S(=O)(=O)c1ccc2c(c1)NC(=O)C1CCCN21` (stereo not given), for which the Potency is 28.2 µM (active).

As to `COc1ccc(CCNC(=O)c2ccc3c(c2)sc2nc(-c4ccc(C)cc4)cn23)cc1OC`, the Potency result is “inactive”.

Turning to `Cc1cc(C(=O)Nc2cccc(C(F)(F)F)c2)c2c(C)nn(-c3cccc(F)c3)c2n1`, the “growth rescue (activation)” value is 15.4% (inactive).

For `O=C(Nc1ccccc1F)C(c1ccccc1)N1Cc2ccccc2C1=O` (stereo not given), the “growth rescue (activation)” value was 4.93% (inactive).

On to `O=C(NCc1ccccc1)c1cccc(NC(=O)N2CCSc3ncccc32)c1`, for which the “growth rescue (activation)” value is -8.13% (inactive).

Consider `COc1ccc(CCNC(=O)c2nn(C)c3c2CSc2ccccc2-3)cc1OC`, for which the “growth rescue (activation)” value is 12.3% (inactive).

On to `CCOC(=O)C1=C(C)NC(SC)=NC1c1ccccc1` (stereo not given), for which the “growth rescue (activation)” value was 25.4% (inactive).

`O=C(CN1CCOCC1)Nc1c(Cl)cc(Cl)cc1Cl`: the “growth rescue (activation)” value is -45.1% (inactive).

On to `CC(C)S(=O)(=O)c1oc(-c2ccc(F)cc2)nc1S(=O)(=O)c1ccc(F)cc1`, for which the “growth rescue (activation)” value was -15.6% (inactive).

For `CCOc1cccc2sc(N3CCN(C(=O)C4CC4)CC3)nc12`, the “growth rescue (activation)” value was 4.39% (inactive).

`COc1ccccc1NC(=O)c1sc2nc(C)c(C(=O)Nc3ccc(Cl)cc3)c(-c3ccc(Br)cc3)c2c1N`: the “growth rescue (activation)” value is 31% (inactive).

In the case of `Cc1ccc(Nc2ccc3cc(S(=O)(=O)N4CCCCC4)ccc3n2)cc1F`, the “growth rescue (activation)” value was -5.75% (inactive).

Regarding `CC(C)Cc1ccc(-c2cc3nc(NCc4cccc(Cl)c4)ccn3n2)cc1`, the “growth rescue (activation)” value was -4.06% (inactive).

As for `CCN1C(=O)[C@H]2[C@@H](c3ccc(-c4ccc(OC)cc4)cc3)N[C@@](Cc3ccccc3)(C(=O)OC)[C@H]2C1=O`, the “growth rescue (activation)” value was -1.62% (inactive).

In the case of `CCCn1c2ccccc2c2cnn(CC(=O)NCC3CCN(Cc4ccc(C)cc4)CC3)c(=O)c21`, the “growth rescue (activation)” value was -0.459% (inactive).

On to `Cc1ccc(Cl)cc1N(C)C(=O)Cn1nc(Cc2cccnc2)c2ccccc2c1=O`, for which the “growth rescue (activation)” value was 14.5% (inactive).

As to `COc1ccc(OCCCn2c(C)nc3cc(C)c(C)cc32)cc1`, the “growth rescue (activation)” value is 25.3% (inactive).

For the compound `COc1ccc(N2CCN(S(=O)(=O)c3ccc4c(c3)NC(=O)C(C)C(=O)N4)CC2)cc1` (stereo not given), the “growth rescue (activation)” value was 5.53% (inactive).

On to `Cc1ccc(C)c(N2CCN(CCCNC(=O)Nc3ccc(Cl)cc3)CC2)c1`, for which the “growth rescue (activation)” value is 20.1% (inactive).

Turning to `Cc1ccc(-c2csc(C(C#N)=C(O)CN3CCN(C(=O)c4ccco4)CC3)n2)cc1`, the Potency was 28.2 µM (active).

Regarding `CCOc1ccc(N=Cc2c(O)n(-c3cccc(C)n3)c(=O)c3ccccc23)cc1`, the Potency was 8.91 µM (active).

In the case of `CCN1CCN(c2cc(C)c3cc(NC(=O)c4cc(Cl)ccc4OC)ccc3n2)CC1`, the “growth rescue (activation)” value was 10.2% (inactive).

`Cc1cccc(NC(=O)c2ccc(F)c(S(=O)(=O)N(C)C3CCCCC3)c2)c1`: the “growth rescue (activation)” value was 35.4% (inactive).

Take `COc1cccc(OC)c1OCCN1CCN(C(=O)c2ccco2)CC1`: the “growth rescue (activation)” value is -15.5% (inactive).

Regarding `CN1C(=O)c2[nH]nc(-c3ccc(F)cc3)c2C1c1ccccn1` (stereo not given), the “growth rescue (activation)” value was -19.3% (inactive).

On to `COc1ccccc1-c1cc2nc(NCc3cccc(Cl)c3)ccn2n1`, for which the “growth rescue (activation)” value was 33.9% (inactive).

Turning to `O=C(CSc1nccn1Cc1ccc(Cl)cc1)NCc1ccccc1`, the “growth rescue (activation)” value is 17.8% (inactive).

With `CCOc1ccccc1NC(=O)C1CCCN(S(=O)(=O)c2cn(C)cn2)C1` (stereo not given), the “growth rescue (activation)” value is 4.87% (inactive).
